Source: PubChem
An excerpt weighted towards active compounds, which were near 11% of everything screened.
Vaccinia mCherry: inhibitors of vaccinia virus infection (mCherry reporter signal); Vaccinia virus mCherry reporter infection, fluorescence; Potency, µM (series often up to 36.5 µM), for inactives: top-dose activity change, negative = inhibition, actives largely listed as inhibitors; 310,000 tested, 0.63% active; AID 720579; calls by dose curve; tested in A549 cells; also: % is scaled to controls: 0 for no effect and ±100 for the full control effect; nearly all actives have a fitted effect of over 35% in size
HCV inhibitor: blocks hepatitis C virus; Potency, µM (highest dose often 41.8 µM), inactives show at the highest dose activity change, negative = inhibition, actives largely listed as inhibitors; 340,000 tested, 3.4% active; Huh7.5.1 HCVcc-Cre infection, luciferase reporter, 44 h; also: % is scaled to controls: 0 for no effect and ±100 for the full control effect
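Whole-lifecycle infectious HCVcc-Cre system; cells 1,000/well, compound then virus (~0.5 moi) added 4 h after plating, 44 h culture. Luciferase read 15 sec following 15 min substrate incubation, room temp.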
Pf growth 96h: inhibits malaria parasite growth, 96 h; P. falciparum luciferase reporter growth, 96 h; Potency, µM (top dose mostly 28.7 µM), for the others: top-dose activity change, negative = inhibition, usual class: inhibitors; 320,000 tested, 6.9% active; AID 504834; also: % is scaled to controls: 0 for no effect and ±100 for the full control effect
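Luminescence readout: decreased luciferase signal marks inhibited growth of reporter-expressing P. falciparum in infected red cells (2% hematocrit, 0.05% parasitemia final), exposed to compound two generations (96 h, 37 C, 5% CO2).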
Pf growth 48h: P. falciparum growth inhibition at 48 hours (one generation) | P. falciparum luciferase growth in erythrocytes, 48 h | Potency, µM (doses to about 28.7 µM), without a hit: top-dose activity change, negative = inhibition, hits mostly inhibitors | 310,000 tested, 5.9% active | AID 504832; also: % is scaled to controls: 0 for no effect and ±100 for the full control effect
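A one-generation exposure of luciferase-tagged malaria parasites in RPMI 1640/Albumax erythrocyte culture, 37 C and 5% CO2. Inhibition is inferred from decreased luminescence after adding detection reagent.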
VACV Venus inh: inhibitors of vaccinia virus (Venus reporter). 330,000 tested, 0.46% active. Vaccinia virus Venus reporter expression, fluorescence. Potency, µM (titrated, usually from 36.5 µM), without a hit: top-dose activity change, negative = inhibition, usual class: inhibitors; calls by dose curve; tested in A549 cells; also: % is scaled to controls: 0 for no effect and ±100 for the full control effect; nearly all actives have a fitted effect of over 30% in size
NS1 function inh: blocks influenza NS1 protein function. Potency, µM (series often up to 46.1 µM), for inactives: top-dose activity, positive = more growth. 270,000 tested, 0.4% active. AID 2326; calls by dose curve; also: actives are rising curves; nearly all actives have a fitted effect of over 50% in size
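Growth recovery, yeast-based: influenza A NS1 expressed in S. cerevisiae causes slow growth, and suppressors are detected by OD600. The parent strain without NS1 is used as positive control.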
An asterisk follows results filed as active; i = inactive; ? = inconclusive; . = no result shown; [ ] = another dose, or the depositor's remark. Unless noted, calls follow the shape of the dose curve; as a rule, active = well fitted inhibition curve with a large enough effect; inconclusive = small, poorly fitted or top-dose-only effect, or another doubt; inactive = no such curve, though single readings can be large or run the other way. Potency is read from the fitted curve at half-maximal effect.

SMILES	Vaccinia mCherry	HCV inhibitor	Pf growth 96h	Pf growth 48h	VACV Venus inh	NS1 function inh
NC(=O)c1ccsc1NC(=O)c1ccc(S(=O)(=O)N2CCCc3ccccc32)cc1	-9%	11µM*	10µM*	?	?	?
O=C(c1cn(Cc2ccccc2)nc1-c1cccnc1)N1CCN(Cc2ccccc2)CC1	.	-10%	?	?	.	.
COc1cccc(C(=O)Nc2cnc(NC(=O)c3ccco3)cc2C)c1	-11%	-9%	5.2µM*	12%	-10%	-6%
c1ccc(Cc2noc(CN3CCN(Cc4ccc5c(c4)OCO5)CC3)n2)cc1	-9%	0%	-23%	-12%	-15%	-1%
COc1cccc(C(=O)NC(=S)NCc2ccco2)c1	-4%	8%	3.7µM*	70%	-5%	1%
CC1Cc2ccccc2N1C(=O)CSc1nnc2c(n1)[nH]c1ccccc12 (stereo not drawn)	.	-5%	?	?	-5%	0%
COc1cc(-c2nc3ccc(C)cn3c2NCc2ccccc2)ccc1SC1CCCCC1	-21%	-24%	4.7µM*	?	-29%	.
CC(=O)c1cccc(NC(=O)C(C)Sc2nnc3ccccn23)c1 (stereo not drawn)	i	.	.	.	-4%	.
CN1C(=O)N(CC(=O)N2CCN(S(=O)(=O)c3ccc4c(c3)CCC4)CC2)C(=O)C12CCCCC2	-12%	24%	35%	3%	-1%	.
CC(=O)c1cccc(NC(=O)N2CCCC2C(=O)NCc2ccc(C)cc2)c1 (stereo not drawn)	-10%	-17%	-6%	6%	-8%	5%
O=C(c1ccccc1)C1C(=O)c2ccccc2C1=O	22%	8%	14%	0%	128%	-47%
CCN(C(=O)N1CCOCC1)c1ccccc1	-15%	20%	62%	-3%	-7%	1%
COc1ccc(CN2CCN(CCc3ccccc3)C(CCO)C2)c(O)c1 (stereo not drawn)	?	11%	18%	10µM*	-19%	4%
Cc1ccc(-n2c(SCC(=O)OC(C)C)nnc2-c2cnccn2)cc1	.	10%	0%	-7%	.	14%
Cc1cccc(NC(=O)C(NS(=O)(=O)c2ccc3c(c2)CCC(=O)N3)c2ccccc2)n1 (stereo not drawn)	.	-3%	10µM*	-5%	.	-35%
Cc1ccc(Cc2c(-c3cccc(Br)c3)nc3c(Cl)cc(C(F)(F)F)cn23)cc1	12%	.	.	.	9%	.
CC(=O)c1c(C(C)=O)c(C)n(C2CCCCC2)c1C	.	-8%	1.5µM*	-19%	-17%	-11%
Cc1ccnc(SCC(=O)N2CCN(C(c3ccccc3)c3ccccc3)CC2)n1	.	-24%	15µM*	.	.	-14%
CC(NC(=O)c1ccccc1OC(F)F)c1ccc(-n2ccnc2)cc1 (stereo not drawn)	-14%	15%	12µM*	?	-10%	0%
CCOCCCNC1=C(Cl)C(=O)c2ccccc2C1=O	.	-13%	?	3.7µM*	.	-54%
O=C1NCCOC(=O)[C@H](Cc2ccc(F)cc2)C/C=C\C[C@H]1CC(=O)N(CCO)Cc1ccccc1	-28%	?	.	.	-26%	.
CCCn1nc(NC(=O)c2cccs2)c2cc3ccc(C)cc3nc21	.	14µM*	?	2.9µM*	.	-7%
Cc1ccc(S(=O)(=O)N2CCCN(S(=O)(=O)c3ccccc3Br)CC2)cc1	-13%	?	.	.	-6%	.
Nc1nc(N2CCN(C(=O)c3ccco3)CC2)nc2ccc(Br)cc12	.	11µM*	34%	35%	.	.
CC1(C)OC2CC3C4CC(F)C5=CC(=O)C=CC5(C)C4(F)C(O)CC3(C)C2(C(=O)CO)O1 (stereo not drawn)	?	15%	5.9µM*	?	-28%	-4%
SMILES	Vaccinia mCherry	HCV inhibitor	Pf growth 96h	Pf growth 48h	VACV Venus inh	NS1 function inh
CCOc1ccc(NC(=O)c2ccc3c(SCC(=O)O)c4c(nc3c2)CCCC4)cc1	11%	-3%	0%	-13%	-6%	.
O=C(COC(=O)c1ccc(O)cc1)Nc1cc(S(=O)(=O)N2CCOCC2)ccc1N1CCOCC1	.	-15%	.	.	.	.
COc1cc2[nH]c(C(=O)N3CCC(Cc4ccccc4)CC3)cc2c(OC)c1OC	?	?	3.7µM*	3.3µM*	-17%	1%
NC(=S)N=Nc1c(O)n(CCCl)c2ccc(Cl)cc12	2.2µM*	?	-7%	?	?	.
C=CCNC(=O)CC(=O)N/N=C/c1ccc(F)cc1	-8%	3%	-11%	33%	-6%	-2%
CC(=O)c1ccc(N(C(=O)c2ccco2)C(C(=O)NC2CCCC2)c2cccs2)cc1 (stereo not drawn)	-12%	-14%	?	?	-16%	6%
CCN(C[C@H]1N[C@@](C)(C(=O)OC)[C@H]2C(=O)N(C)C(=O)[C@@H]12)C(=O)Nc1ccc(OC)cc1	-17%	2.5µM*	.	.	-8%	.
CC(/C=N/NC(=O)c1nnn(-c2nonc2N)c1CN1CCCCC1)=C\c1ccccc1	.	-12%	9.3µM*	?	.	9%
CN(C)c1ccc(C(CC(=O)c2ccccc2)C2CCCCC2=O)cc1 (stereo not drawn)	-17%	13%	10µM*	1%	-9%	-1%
CCc1ccc2c(c1)C(=O)c1ccccc1C2=O	i	11%	-21%	257%	11%	4%
Cc1c(C(=O)N2CCc3ccccc32)oc2ccccc12	i	?	8%	190%	-1%	-23%
COc1ccc(OC)c(C(=O)NC(CC(N)=O)c2ccc(N3CCN(c4ccc(F)cc4)CC3)c([N+](=O)[O-])c2)c1 (stereo not drawn)	-3%	-28%	26%	4%	-21%	6%
Cc1csc(NC(=O)CSc2nnc(-c3ccccc3)o2)n1	-3%	25%	80%	.	-13%	8%
CCC(NC(C)C)C(O)c1ccc(O)c2[nH]c(=O)ccc12 (stereo not drawn)	-23%	-27%[8.37 µM]	-9%	?	-10%	0%
CCOC(=O)C(NC(C)=O)C(OC(C)=O)c1cccc(N(CCCl)CCCl)c1 (stereo not drawn)	.	-20%	10µM*	?	-24%	7%
CN(C)S(=O)(=O)N1CCCC(C(=O)c2ccc(-c3ccccc3)c(F)c2)C1 (stereo not drawn)	.	22µM*	26%	?	.	-10%
Cc1ccc(Cl)c(NC(=O)COC(=O)c2ccccc2C(=O)c2ccc(Cl)c([N+](=O)[O-])c2)c1Cl	?	?	-24%	-29%	?	7%
Nc1ccc(-c2nnn(Cc3ccccc3F)n2)cc1	-12%	-14%	?	59%	-3%	-12%
O=C(CN1CCN(S(=O)(=O)c2ccccc2)CC1)NCc1ccccc1	.	15%	34%	-19%	.	-1%
O=S(=O)(NCc1ccccc1)c1ccc(S(=O)(=O)N(Cc2ccccn2)C2CCCC2)cc1	-19%	?	?	10µM*	-13%	-3%
O=S(=O)(NCc1csc(-c2cccs2)n1)c1ccccc1	i[7.34 µM]	1%	18%	2%	-8%[7.34 µM]	-6%
CN(c1ccc(C(=O)Nc2ccc3c(c2)n(C)c(=O)n3C)cc1)S(C)(=O)=O	i	34%	?	15%	-2%	3%
Oc1cc2c(cc1O)C1c3ccc(O)c(O)c3OCC1(O)C2 (stereo not drawn)	39%	-16%	2.6µM*	?	84%	0%
O=C(Nc1cccc(NC(=O)c2ccc([N+](=O)[O-])o2)c1)c1ccco1	13µM*	?	-3%	9.3µM*	?	-10%
